# Experimental data published in article PMC4336329 (PLoS ONE, 2015).
# Hit rate of the full screen: of about 310,000 compounds, about 14,000 (4.5%) showed an effect of 50% or more. Effects have a minus sign here. What follows is part of a selection rich in strong results, with near analogues and random picks from the rest.
# Molecular target: human ether-à-go-go-related gene (hERG) potassium channel (human, UniProt Q12809)
# Test: primary screen, population patch clamp on CHO cells stably expressing hERG; higher = less effect of the substance
# 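Also: peak tail current of the secondary pulse compared with the same well before compound.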
# human ether-à-go-go-related gene (hERG) potassium channel, sequence (Q12809 whole entry, looked up): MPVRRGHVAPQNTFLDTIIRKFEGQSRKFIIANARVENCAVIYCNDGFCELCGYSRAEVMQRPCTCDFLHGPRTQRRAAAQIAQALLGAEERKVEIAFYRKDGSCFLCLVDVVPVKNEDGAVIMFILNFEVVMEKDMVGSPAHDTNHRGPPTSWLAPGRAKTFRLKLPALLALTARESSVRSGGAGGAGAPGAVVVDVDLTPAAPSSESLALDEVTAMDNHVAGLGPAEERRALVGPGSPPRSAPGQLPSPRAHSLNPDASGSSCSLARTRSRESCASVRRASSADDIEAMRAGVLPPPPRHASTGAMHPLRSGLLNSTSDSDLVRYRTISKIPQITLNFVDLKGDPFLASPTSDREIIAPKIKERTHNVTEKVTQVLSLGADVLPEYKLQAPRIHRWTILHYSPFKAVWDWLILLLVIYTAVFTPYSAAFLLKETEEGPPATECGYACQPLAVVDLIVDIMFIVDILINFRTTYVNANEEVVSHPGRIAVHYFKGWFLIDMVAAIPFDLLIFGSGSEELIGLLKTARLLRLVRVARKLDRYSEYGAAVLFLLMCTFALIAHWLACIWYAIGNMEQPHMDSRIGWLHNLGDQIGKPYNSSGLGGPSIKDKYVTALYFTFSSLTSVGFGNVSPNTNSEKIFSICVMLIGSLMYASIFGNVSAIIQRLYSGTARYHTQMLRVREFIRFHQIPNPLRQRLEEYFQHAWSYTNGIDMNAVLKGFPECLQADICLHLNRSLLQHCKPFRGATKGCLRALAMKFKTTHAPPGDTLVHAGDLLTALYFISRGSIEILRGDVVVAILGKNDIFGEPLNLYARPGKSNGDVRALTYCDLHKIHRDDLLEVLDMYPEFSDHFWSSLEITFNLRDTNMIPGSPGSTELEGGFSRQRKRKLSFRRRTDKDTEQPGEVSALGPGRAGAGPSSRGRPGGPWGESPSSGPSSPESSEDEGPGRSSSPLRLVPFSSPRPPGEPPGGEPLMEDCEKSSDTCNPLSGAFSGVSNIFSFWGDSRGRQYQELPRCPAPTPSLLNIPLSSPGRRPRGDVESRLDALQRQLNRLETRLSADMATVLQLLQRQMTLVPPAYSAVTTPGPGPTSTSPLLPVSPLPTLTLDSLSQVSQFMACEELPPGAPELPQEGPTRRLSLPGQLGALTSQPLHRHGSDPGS
row,Structure (SMILES),"hERG current change (%, negative = inhibition) at 10uM [%]"
1,Cc1nn(-c2ccccc2)c(N)c1-c1ccccc1,5.13
2,c1cncc(CNc2nc(-c3cccnc3)nc3ccccc23)c1,-25.3
3,Cc1ccc(C(c2nnnn2CC2CCCO2)N2CCN(C)CC2)cc1.Cl (centres unmarked),-7.48
4,O=C(COc1ccc(NC(=O)c2ccccc2[N+](=O)[O-])cc1)c1ccc(F)cc1,2.93
5,O=C(NCCCN1CCOCC1)c1cc(-c2cccs2)on1,-15.7
6,CC(C)CNC(=S)N1CCC(NC(=O)c2ccco2)CC1,-65.7
7,O=C(N[C@H]1CCC(=O)N([C@H](CSc2ccccc2)Cc2ccccc2)CC1)OCc1ccccc1,-37.6
8,COc1cc(C(=S)N2CCOCC2)ccc1OC(=O)c1cc([N+](=O)[O-])cc([N+](=O)[O-])c1,0.943
9,COc1cccc(-n2c(SCC(=O)NCc3cccs3)nc3ccccc3c2=O)c1,-2.74
10,CC(=O)c1nc2ccccc2n1S(=O)(=O)c1ccc(C)cc1,17.3
11,Cc1ccc(S(=O)(=O)N(C)C)cc1-n1c(SCC(=O)Nc2ccc(F)cc2Cl)nc2ccccc2c1=O,0.00438
12,COc1cc(C)ccc1OCCOCCOc1ccc(C)cc1[N+](=O)[O-],-36.1
13,CCc1nn(CC(=O)NCCCN(CC)Cc2ccccc2)c(=O)c2cc3sccc3n12,-50.2
14,O=C(OCc1ccccc1F)c1cc([N+](=O)[O-])ccc1N1CCOCC1,-47.9
15,O=C1C2C3C=CC(C4CC34)C2C(=O)N1Cc1ccco1 (centres unmarked),4.37
16,c1ccc2c(c1)CC(CN1CCNCC1)O2 (centres unmarked),-52.3
17,O=C(CCCN1C(=O)/C(=C/c2ccccc2)SC1=S)N1CCOCC1,-30.1
18,CC(=O)c1ccc(N2CCN(C(=O)c3ccc(NC4=NC5CS(=O)(=O)CC5S4)cc3)CC2)cc1 (centres unmarked),-1.77
19,CCOC(=O)c1[nH]c2ccc(F)cc2c1NC(=O)c1ccccc1C(=O)O,19.4

row,Structure (SMILES),"hERG current change (%, negative = inhibition) at 10uM [%]"
1,O=C(CCCc1c[nH]c2ccccc12)Nc1ncccc1O,14.7
2,CCOc1ccc(NC(=O)c2ccccc2NC(=O)c2cccnc2)cc1,7.52
3,O=C(NC1CCN(Cc2ccccc2)CC1)C1CCN(S(=O)(=O)c2ccccc2)CC1,-28.8
4,Cc1ccc(N2CCN(CC(O)COc3cccc(C)c3)CC2)cc1 (centres unmarked),-55.1
5,NS(=O)(=O)c1ccc(NC(=O)CN2CCCN(S(=O)(=O)c3ccc(F)cc3)CC2)cc1,-17.9
6,O=C(CCN1CCN(Cc2ccccc2)CC1)Nc1cccc(Cl)c1,-70.6
7,O=C(CCn1c(=O)oc2ccccc21)Nc1cccc(Cl)c1,-2.8
8,COc1cc2c(cc1OC)CN(S(=O)(=O)c1cccc(F)c1)CC2,18.6
9,CCOc1ccc(C(=O)Nc2cccc(-n3cnnn3)c2)cc1OCC,-40.4
10,CC(CCc1ccccc1)NC(=O)c1ccc(-n2cncn2)c([N+](=O)[O-])c1 (centres unmarked),-70.9
11,COc1ccc(CCN2C(=O)c3cccc4cccc(c34)C2=O)cc1OC,12.9
12,C/C(=N\NC(=O)C1(C)CC1(Br)Br)c1ccc(NC(=O)c2ccc(C)o2)cc1 (centres unmarked),-8.92
13,O=C(O)C(=O)O.O=[N+]([O-])c1ccc(OCCN2CCNCC2)cc1,-76
14,O=C(CCC(=O)N1CCOc2ccc(Cl)cc21)NCCCN1CCOCC1,6.57
15,O=C(CN1CCN(S(=O)(=O)c2ccccc2)CC1)Nc1cccc(C(F)(F)F)c1,-56.2
16,CCOC(=O)C1(CCc2ccccc2)CCN(C(=O)[C@@H]2C[C@@H](C)NC(=S)N2)CC1,6.08
17,CCOC(=O)c1cnn(-c2cc(Oc3ccccc3C)ncn2)c1N,14.4
18,COc1cccc(N2CCN(C3CC(=O)N(c4ccc(F)c(Cl)c4)C3=O)CC2)c1 (centres unmarked),-12.6
19,CN1/C(=C\C(=O)c2cccc([N+](=O)[O-])c2)Sc2ccccc21,10.8

row,Structure (SMILES),"hERG current change (%, negative = inhibition) at 10uM [%]"
1,O=C(CSc1ccc2nnc(-c3cccnc3)n2n1)Nc1ccccc1C(F)(F)F,-33.3
2,CCOC(=O)c1cnc(SC)nc1Oc1cccc(NC(=O)c2ccc(C)cc2)c1,11.4
3,Cc1sc2nc(CN3CCOCC3)nc(NS(=O)(=O)c3ccccc3)c2c1C,9.1
4,COc1ccc(OC)c(-c2nn(-c3ccccc3)cc2C(=O)NCC(c2cccs2)N2CCOCC2)c1 (centres unmarked),-30.2
5,COc1ccc(CN2C(=O)COc3ccccc32)cc1,12
6,Cc1nc2ccccc2c(=O)[nH]1,3.94
7,CCN(c1ccc(NC(=O)CSCc2c(C)noc2C)cc1)C(C)C,-7.72
8,Cc1ccc(CSc2ccc3nnc(-c4ccccn4)n3n2)cc1,-71.8
9,O=C(CSc1ccc2nnc(-c3cccnc3)n2n1)Nc1ccc(F)cc1F,-21.5
10,COc1ccc(-c2[nH]ncc2CN2CCC(C(=O)c3ccc(F)cc3)CC2)cc1,-76.2
11,CN(c1ccc(OCC(=O)N2CCOCC2)cc1)S(=O)(=O)c1ccc(F)cc1,-9.15
12,CC(C)COc1ccc(CNC(=S)Nc2ccccc2)cc1Cl,8.6
13,CCOc1ccc2nc(N3CCCC(C(=O)NCCCN4CCOCC4)C3)sc2c1 (centres unmarked),-19.6
14,O=C(CN1CCN(Cc2ccccc2)CC1)c1ccccc1,1.35
15,COc1ccc(CC(=O)Nc2c3c(nn2-c2cccc(Cl)c2)CS(=O)C3)cc1 (centres unmarked),-37.1
16,NC1=NC(=O)C(Cc2ccccc2)S1 (centres unmarked),2.01
17,O=C(NCCCN1CCOCC1)/C(=C/c1ccc(F)cc1)NC(=O)c1ccccc1,-73.5
18,CCOC(=O)c1sc(NC(=O)c2ccco2)nc1C,13.3
